Laboratory results from PubChem BioAssay (NCI).
Compounds without any hit were thinned out: in the full panel of roughly 79,000, 15% have a hit. Unmarked numbers belong to inactive results. Activity calls are given as the source filed them. Rule as the data show it: active = growth inhibition above about 70%; inactive = the rest.

Columns and labels:
[1] = NCI Yeast Anticancer Drug Screen. Data for the rad50 strain (AID 155);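 also: 0% = growth of vehicle-only cultures of the same strain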; settings: S. cerevisiae rad50 strain growth inhibition, hits give high values
How it was run: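 Inhibition values express reduced yeast growth in compound-treated cultures relative to vehicle-treated controls.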

[2] = NCI Yeast Anticancer Drug Screen. Data for the mec2-1 strain (AID 157); settings: S. cerevisiae mec2-1 strain, hits give high values
How it was run: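 Readout is yeast growth inhibition, normalised to vehicle-treated controls, in the mec2-1 strain exposed to compound.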

[3] = NCI Yeast Anticancer Drug Screen. Data for the sgs1 mgt1 strain (AID 161);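 also: 0% = growth of cultures given vehicle only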; settings: S. cerevisiae sgs1 mgt1 strain, hits give high values
How it was run: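 Yeast cells carrying a defined DNA-repair defect were exposed to test compounds. Growth inhibition was measured relative to vehicle-treated controls.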

[4] = NCI Yeast Anticancer Drug Screen. Data for the cln2 rad14 strain (AID 165);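 also: 0% = growth equal to vehicle treated cultures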; settings: S. cerevisiae cln2 rad14 strain, hits give high values
How it was run: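 Relative to vehicle controls, growth inhibition of compound-treated cln2 rad14 yeast was recorded.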

[5] = NCI Yeast Anticancer Drug Screen. Data for the bub3 strain (AID 167); settings: S. cerevisiae bub3 mutant strain, hits give high values
How it was run: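 Steps: expose the mutant yeast strain to compound; grow alongside vehicle-treated cultures; measure growth; express inhibition against the vehicle cultures.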

[6] = NCI Yeast Anticancer Drug Screen. Data for the mlh1 rad18 strain (AID 175); settings: S. cerevisiae mlh1 rad18 strain growth inhibition, hits give high values
How it was run: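 Test agents were incubated with a yeast strain of defined genotype (DNA damage repair defect). Inhibition of growth was derived by comparison with vehicle-exposed cultures.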

[7] = at 5.0 µM (retest, dose inferred, filed as 0.5)
[8] = at 50.0 µM (retest, dose inferred, filed as 5.0)

| SMILES | growth inhibition [1, 7] | growth inhibition [1, 8] | growth inhibition ([1]; at 50.0 µM) | growth inhibition [2, 7] | growth inhibition [2, 8] | growth inhibition ([2]; at 50.0 µM) | growth inhibition [3, 7] | growth inhibition [3, 8] | growth inhibition ([3]; at 50.0 µM) | growth inhibition [4, 7] | growth inhibition [4, 8] | growth inhibition ([4]; at 50.0 µM) | growth inhibition [5, 7] | growth inhibition [5, 8] | growth inhibition ([5]; at 50.0 µM) | growth inhibition [6, 7] | growth inhibition [6, 8] | growth inhibition ([6]; at 50.0 µM) |
| --- | --- | --- | --- | --- | --- | --- | --- | --- | --- | --- | --- | --- | --- | --- | --- | --- | --- | --- |
| CC1CCN(CCOC(=O)C(c2ccccc2)C2C=CCCC2)C1C (stereo not given) | 16% | 59% | 81.1% (active) | 45% | 71% (active) | 58.9% | 53% | 80% (active) | 84.5% (active) | 16% | 53% | 86.9% (active) | 16% | 50% | 62% | 54% | 78% (active) | 77.5% (active) |
| O=C(Nn1c(=O)c(=O)oc2ccccc21)C(F)(F)F | 0% | 90% (active) | 94.7% (active) | 1% | 87% (active) | 69.4% | 17% | 88% (active) | 81.2% (active) | 3% | 93% (active) | 94.2% (active) | 9% | 95% (active) | 90.9% (active) | 26% | 97% (active) | 97.4% (active) |
| CC(C)c1cc2c(cc1O)C(O)C1(O)CCCC(C)(C)[C@H]1CC2 (stereo not given in full) | -6% | 99% (active) | 91.4% (active) | -1% | 100% (active) | 93.7% (active) | -1% | 99% (active) | 93% (active) | -11% | 99% (active) | 91.6% (active) | 6% | 99% (active) | 93% (active) | -3% | 99% (active) | 91.8% (active) |
| Oc1ccc(COCCBr)c2cccnc12 | 8% | 98% (active) | 98.8% (active) | -2% | 99% (active) | 99.5% (active) | 4% | 99% (active) | 99.2% (active) | 8% | 98% (active) | 98.5% (active) | 1% | 98% (active) | 99.2% (active) | 30% | 99% (active) | 99.2% (active) |
| CCCCC1(CC)COC(c2ccccc2OC)OC1 (stereo not given) | -6% | 88% (active) | -28.4% | -5% | 88% (active) | 2.45% | -1% | 81% (active) | 5.5% | -9% | 65% | -9.85% | 31% | 92% (active) | 76.5% (active) | -2% | 87% (active) | -17.2% |
| O=S(Nc1ccccc1Br)c1ccccc1 (stereo not given) | -4% | 10% | 22.2% | -2% | 16% | 24.1% | -3% | 21% | 59.2% | 1% | 12% | -3.25% | -4% | 34% | 16.9% | -4% | 45% | 44.8% |
| COc1cccc2nc3c(C(=O)NCCN(C)C)cccc3cc12 | 60% | 94% (active) | 81.7% (active) | 15% | 43% | 15.9% | 24% | 56% | 10.4% | 15% | 49% | -7.1% | 22% | 47% | -50.6% | 24% | 65% | 0.05% |
| O=[N+]([O-])c1ccc(/C=N/O)s1 | -11% | 99% (active) | 99.5% (active) | 3% | 100% (active) | 99.7% (active) | -7% | 99% (active) | 97.7% (active) | 10% | 95% (active) | 99.2% (active) | -17% | 99% (active) | 99.7% (active) | 12% | 99% (active) | 99.3% (active) |
| CCOC(=O)C(C#N)c1cc(O)c(C(C#N)C(=O)OCC)cc1O (stereo not given) | -2% | -2% | -5.45% | -3% | -4% | 6.85% | -4% | -6% | -1.65% | 0% | -10% | 55.5% | -1% | -5% | 13.4% | -2% | -5% | -6.9% |
| Oc1ccc(Cl)cc1Cc1cc(Cl)cc(Cc2cc(Cl)ccc2O)c1O | -1% | 97% (active) | 96% (active) | 1% | 98% (active) | 97.3% (active) | 4% | 98% (active) | 97.5% (active) | -12% | 95% (active) | 96.5% (active) | -17% | 98% (active) | 96.7% (active) | 14% | 97% (active) | 95.8% (active) |
